# Laboratory results as given in ChEMBL document CHEMBL1961873, “Compounds: GSK PKIS; Assays: Nanosyn kinase panel” (2012).
# Assays:
# [1] = biological target: T1, Serine/threonine-protein kinase TBK1 (Homo sapiens) (UniProt Q9UHD2); settings: at 1 µM;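 also: values are mean inhibition of TBK1, screened as part of the GSK published kinase inhibitor set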
# T1 sequence (whole entry): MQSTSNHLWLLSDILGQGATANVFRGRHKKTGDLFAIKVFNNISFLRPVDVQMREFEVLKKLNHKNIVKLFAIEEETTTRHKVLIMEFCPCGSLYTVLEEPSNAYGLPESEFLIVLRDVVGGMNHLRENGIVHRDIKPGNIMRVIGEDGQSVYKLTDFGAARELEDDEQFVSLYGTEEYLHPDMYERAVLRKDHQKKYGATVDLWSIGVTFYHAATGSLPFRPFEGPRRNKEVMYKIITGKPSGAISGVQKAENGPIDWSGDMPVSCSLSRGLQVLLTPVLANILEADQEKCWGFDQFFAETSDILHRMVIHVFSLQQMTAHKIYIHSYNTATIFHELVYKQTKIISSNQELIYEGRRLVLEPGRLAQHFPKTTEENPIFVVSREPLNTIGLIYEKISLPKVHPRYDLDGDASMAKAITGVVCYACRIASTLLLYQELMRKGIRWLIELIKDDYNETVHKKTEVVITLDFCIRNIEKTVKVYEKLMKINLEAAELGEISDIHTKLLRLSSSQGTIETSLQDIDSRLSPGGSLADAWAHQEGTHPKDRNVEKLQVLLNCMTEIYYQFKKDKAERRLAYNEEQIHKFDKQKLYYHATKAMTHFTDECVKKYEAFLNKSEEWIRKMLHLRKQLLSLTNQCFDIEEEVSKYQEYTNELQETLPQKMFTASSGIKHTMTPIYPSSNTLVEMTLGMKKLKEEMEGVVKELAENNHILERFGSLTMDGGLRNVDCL
# [2] = biological target: T2, Testis-specific serine/threonine-protein kinase 1 (Homo sapiens) (UniProt Q9BXA7); settings: at 0.1 µM
# T2 sequence (whole entry): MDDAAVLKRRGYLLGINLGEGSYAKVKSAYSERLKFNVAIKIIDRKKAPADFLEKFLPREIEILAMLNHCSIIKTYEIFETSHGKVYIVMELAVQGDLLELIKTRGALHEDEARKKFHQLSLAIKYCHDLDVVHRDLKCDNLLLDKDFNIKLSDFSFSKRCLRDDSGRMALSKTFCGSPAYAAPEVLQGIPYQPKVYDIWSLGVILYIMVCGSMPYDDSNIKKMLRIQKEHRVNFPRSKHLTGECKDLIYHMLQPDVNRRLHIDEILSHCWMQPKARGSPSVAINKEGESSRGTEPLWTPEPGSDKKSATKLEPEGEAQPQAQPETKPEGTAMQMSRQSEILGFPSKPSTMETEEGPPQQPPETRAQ
# [3] = biological target: T2, Testis-specific serine/threonine-protein kinase 1 (Homo sapiens); settings: at 1 µM
# [4] = biological target: T3, Testis-specific serine/threonine-protein kinase 2 (Homo sapiens) (UniProt Q96PF2); settings: at 0.1 µM
# T3 sequence (whole entry): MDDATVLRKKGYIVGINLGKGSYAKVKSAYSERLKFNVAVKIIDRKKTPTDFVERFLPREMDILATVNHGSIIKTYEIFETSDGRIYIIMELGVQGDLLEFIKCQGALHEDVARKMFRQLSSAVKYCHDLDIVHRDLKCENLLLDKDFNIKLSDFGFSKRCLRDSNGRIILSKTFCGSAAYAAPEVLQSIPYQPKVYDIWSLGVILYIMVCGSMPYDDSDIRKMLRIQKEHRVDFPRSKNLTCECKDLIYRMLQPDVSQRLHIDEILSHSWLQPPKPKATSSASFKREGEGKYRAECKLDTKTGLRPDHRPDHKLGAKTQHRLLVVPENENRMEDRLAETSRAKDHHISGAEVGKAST
# [5] = biological target: T3, Testis-specific serine/threonine-protein kinase 2 (Homo sapiens); settings: at 1 µM
# [6] = biological target: Casein kinase I isoform alpha (Homo sapiens) (UniProt P48729); settings: at 0.1 µM
# [7] = biological target: Casein kinase I isoform alpha (Homo sapiens) (UniProt P48729); settings: at 1 µM
# [8] = biological target: Casein kinase I isoform gamma-1 (Homo sapiens) (UniProt Q9HCP0); settings: at 0.1 µM
# [9] = biological target: Casein kinase I isoform gamma-1 (Homo sapiens) (UniProt Q9HCP0); settings: at 1 µM
# [10] = biological target: Casein kinase I isoform gamma-2 (Homo sapiens) (UniProt P78368); settings: at 0.1 µM
# [11] = biological target: Casein kinase I isoform gamma-2 (Homo sapiens) (UniProt P78368); settings: at 1 µM
# [12] = biological target: Casein kinase I isoform gamma-3 (Homo sapiens) (UniProt Q9Y6M4); settings: at 0.1 µM
# [13] = biological target: Casein kinase I isoform gamma-3 (Homo sapiens) (UniProt Q9Y6M4); settings: at 1 µM
# [14] = biological target: Cyclin-dependent kinase 1 (Homo sapiens) (UniProt P06493); settings: at 0.1 µM
# [15] = biological target: Cyclin-dependent kinase 1 (Homo sapiens) (UniProt P06493); settings: at 1 µM
# [16] = biological target: Cyclin-dependent kinase 2 (Homo sapiens) (UniProt P24941); settings: at 0.1 µM
# [17] = biological target: Cyclin-dependent kinase 2 (Homo sapiens) (UniProt P24941); settings: at 1 µM
# [18] = biological target: Cyclin-dependent kinase 2 (Homo sapiens) (UniProt P24941); settings: at 0.1 µM; remark: listed apart in the source
# [19] = biological target: Cyclin-dependent kinase 2 (Homo sapiens) (UniProt P24941); settings: at 1 µM; remark: listed apart in the source
# [20] = biological target: CDK3/Cyclin E (Homo sapiens) (UniProt P24864+Q00526); settings: at 0.1 µM;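 also: reported percentages are mean inhibition values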
# CDK3/Cyclin E (Homo sapiens), sequence (P24864 whole entry, looked up): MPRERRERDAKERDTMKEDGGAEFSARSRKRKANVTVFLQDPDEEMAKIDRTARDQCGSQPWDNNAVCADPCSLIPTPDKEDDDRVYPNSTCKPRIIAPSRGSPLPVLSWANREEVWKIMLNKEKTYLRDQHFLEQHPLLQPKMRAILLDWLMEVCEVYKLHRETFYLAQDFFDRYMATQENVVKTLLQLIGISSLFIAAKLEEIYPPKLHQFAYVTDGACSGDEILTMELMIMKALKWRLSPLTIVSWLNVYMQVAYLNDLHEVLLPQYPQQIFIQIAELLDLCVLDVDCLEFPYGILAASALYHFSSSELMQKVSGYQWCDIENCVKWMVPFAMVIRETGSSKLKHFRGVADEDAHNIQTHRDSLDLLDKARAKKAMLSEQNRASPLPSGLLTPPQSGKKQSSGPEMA
# CDK3/Cyclin E (Homo sapiens), sequence (Q00526 whole entry, looked up): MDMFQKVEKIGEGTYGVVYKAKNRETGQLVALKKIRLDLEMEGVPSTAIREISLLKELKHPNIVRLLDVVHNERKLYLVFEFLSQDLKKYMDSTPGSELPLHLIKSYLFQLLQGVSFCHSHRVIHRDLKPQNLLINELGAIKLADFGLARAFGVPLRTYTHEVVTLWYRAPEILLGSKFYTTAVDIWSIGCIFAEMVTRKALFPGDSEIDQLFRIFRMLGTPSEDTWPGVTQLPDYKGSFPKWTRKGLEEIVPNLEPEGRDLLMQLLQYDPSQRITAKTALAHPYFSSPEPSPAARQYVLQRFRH
# Casein kinase I isoform gamma-2 (Homo sapiens), sequence (P78368 whole entry, looked up, canonical isoform): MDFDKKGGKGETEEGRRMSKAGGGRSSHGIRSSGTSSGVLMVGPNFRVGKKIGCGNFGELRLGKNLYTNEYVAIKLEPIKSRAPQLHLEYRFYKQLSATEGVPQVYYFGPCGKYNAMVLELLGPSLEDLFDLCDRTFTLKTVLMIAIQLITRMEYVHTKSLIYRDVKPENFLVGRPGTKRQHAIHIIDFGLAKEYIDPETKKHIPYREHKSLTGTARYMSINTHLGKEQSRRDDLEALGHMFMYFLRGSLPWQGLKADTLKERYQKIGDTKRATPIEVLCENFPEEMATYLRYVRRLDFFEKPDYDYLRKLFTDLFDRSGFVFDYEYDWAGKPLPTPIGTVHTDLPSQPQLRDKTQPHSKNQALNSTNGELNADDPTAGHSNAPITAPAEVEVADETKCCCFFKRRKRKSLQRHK
# Casein kinase I isoform gamma-3 (Homo sapiens), sequence (Q9Y6M4 whole entry, looked up, canonical isoform): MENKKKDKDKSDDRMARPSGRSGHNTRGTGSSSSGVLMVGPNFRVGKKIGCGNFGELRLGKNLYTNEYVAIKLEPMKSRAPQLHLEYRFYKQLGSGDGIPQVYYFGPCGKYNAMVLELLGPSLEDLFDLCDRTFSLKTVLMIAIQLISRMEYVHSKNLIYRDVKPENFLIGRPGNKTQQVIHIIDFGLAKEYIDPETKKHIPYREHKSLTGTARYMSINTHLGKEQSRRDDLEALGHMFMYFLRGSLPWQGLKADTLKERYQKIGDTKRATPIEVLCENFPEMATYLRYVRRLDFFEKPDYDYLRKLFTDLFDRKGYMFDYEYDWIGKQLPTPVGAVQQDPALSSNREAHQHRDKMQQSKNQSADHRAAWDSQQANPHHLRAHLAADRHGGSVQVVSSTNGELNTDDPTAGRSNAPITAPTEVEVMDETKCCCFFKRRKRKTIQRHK
# Casein kinase I isoform alpha (Homo sapiens), sequence (P48729 2-337 limits assumed): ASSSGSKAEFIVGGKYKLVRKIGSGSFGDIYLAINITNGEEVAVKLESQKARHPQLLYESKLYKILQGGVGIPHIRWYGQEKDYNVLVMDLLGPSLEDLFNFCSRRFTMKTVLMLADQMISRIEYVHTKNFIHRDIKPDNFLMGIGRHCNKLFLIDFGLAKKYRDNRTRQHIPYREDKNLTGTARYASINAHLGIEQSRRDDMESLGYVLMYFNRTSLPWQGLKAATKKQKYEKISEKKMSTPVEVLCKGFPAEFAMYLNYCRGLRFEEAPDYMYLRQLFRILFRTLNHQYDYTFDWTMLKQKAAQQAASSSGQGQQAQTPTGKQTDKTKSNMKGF
# Cyclin-dependent kinase 1 (Homo sapiens), sequence (P06493 whole entry, looked up): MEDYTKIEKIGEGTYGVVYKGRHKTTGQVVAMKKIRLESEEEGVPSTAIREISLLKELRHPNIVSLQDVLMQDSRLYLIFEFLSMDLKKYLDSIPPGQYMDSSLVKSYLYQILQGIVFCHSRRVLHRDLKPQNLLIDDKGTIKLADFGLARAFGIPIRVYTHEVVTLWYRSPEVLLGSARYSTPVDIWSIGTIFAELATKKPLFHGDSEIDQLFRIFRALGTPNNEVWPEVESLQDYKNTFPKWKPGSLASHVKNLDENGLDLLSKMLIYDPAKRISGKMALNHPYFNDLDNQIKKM
# Casein kinase I isoform gamma-1 (Homo sapiens), sequence (Q9HCP0 whole entry, looked up, canonical isoform): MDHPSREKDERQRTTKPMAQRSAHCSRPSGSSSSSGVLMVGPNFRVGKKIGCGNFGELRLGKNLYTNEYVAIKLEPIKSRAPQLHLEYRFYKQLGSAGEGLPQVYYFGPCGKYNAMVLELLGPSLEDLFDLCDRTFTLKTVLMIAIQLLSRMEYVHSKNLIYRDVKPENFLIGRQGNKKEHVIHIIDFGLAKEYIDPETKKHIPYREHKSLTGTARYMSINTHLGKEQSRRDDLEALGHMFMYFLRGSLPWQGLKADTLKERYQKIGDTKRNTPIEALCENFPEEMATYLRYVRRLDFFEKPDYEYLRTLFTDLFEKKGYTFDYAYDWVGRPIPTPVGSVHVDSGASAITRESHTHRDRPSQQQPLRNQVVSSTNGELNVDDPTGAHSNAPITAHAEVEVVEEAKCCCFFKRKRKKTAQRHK
SMILES,inhibition [1] [%],inhibition [2] [%],inhibition [3] [%],inhibition [4] [%],inhibition [5] [%],inhibition [6] [%],inhibition [7] [%],inhibition [8] [%],inhibition [9] [%],inhibition [10] [%],inhibition [11] [%],inhibition [12] [%],inhibition [13] [%],inhibition [14] [%],inhibition [15] [%],inhibition [16] [%],inhibition [17] [%],inhibition [18] [%],inhibition [19] [%],inhibition [20] [%]
Fc1cccc(COc2ccc(Nc3ncnc4cc(-c5ccc[nH]5)sc34)cc2Cl)c1,3.65,2.48,2.76,1.09,2.13,0.63,0.84,-1.43,-0.95,-1.97,-1.46,-2.89,-1.56,-1.89,1.88,-1.97,-1.57,-0.46,2.07,3.58
CC(C)=Cc1cccc2c1/C(=N/Nc1ccc(S(N)(=O)=O)cc1)C(=O)N2,26.3,1.27,2.47,0.49,0.88,6.16,2.83,0.52,1.12,1.67,0.64,-0.08,2.43,28.7,69.7,103,92.4,74.1,79.3,68.5
CS(=O)(=O)Nc1ccc(N/C=C2\C(=O)Nc3ccccc32)cc1,14.2,0.15,2.2,-1.89,-1.19,-2.3,7.96,-1.92,1.81,-1.68,2.22,0.3,3.9,1.78,9.18,1.42,18.1,2.53,22,3.36
Nc1ncnc2occ(-c3ccc(NC(=O)Nc4cccc(C(F)(F)F)c4)cc3)c12,4.59,4.54,4.9,1.47,2.55,3.35,5.6,5.08,10.1,4.03,7.31,3.11,10.3,-0.24,4.91,2.4,8.86,4.68,10.8,2.04
Cc1ccc(C(=O)NC2CCCCC2)cc1-c1ccc(C(=O)NCC2CC2)cc1,3.86,1.44,-1.51,-0.17,-1.47,4.32,3.89,1.72,2.66,0.35,2.68,2.21,2.73,0.67,0.28,0.88,7.52,2.63,3.98,2.34
COc1cc(C)c(NC(=O)CN(C)C)cc1Nc1nc(Nc2cccc(F)c2C(N)=O)c2cc[nH]c2n1,25.5,61.6,89.3,31.8,73.2,-0.74,21.5,2.04,12.9,1.61,20,1.69,20.6,-0.88,-1.98,0.1,-9.04,-0.26,0.04,-0.76
CC1=C(C(=O)Nc2ccc3[nH]ncc3c2)C(c2ccc(Cl)c(Cl)c2)CC(=O)N1 (stereo not given),0.46,2.84,-0.6,1.93,-1.29,-1.74,1.97,0.83,1.68,0.32,1.4,-0.44,1.59,-0.56,-1.08,0.45,4.04,-0.59,3.25,-0.69
O=C1NC(=O)C(N2CCc3ccccc32)=C1c1ccc(Cl)cc1,5.62,3.65,2.94,1.38,0.39,4.4,5.22,4.48,5.14,2.83,5.08,4.47,3.56,1.77,3.26,-1.05,0.31,5.31,6.11,3.85
CCn1c(-c2nonc2N)nc2c(C#CC(C)(C)O)nc(OC[C@@H](N)c3ccccc3)cc21,3.45,9.5,53.4,0.46,-0.44,-0.17,0.97,-1.79,2.42,-1.05,2.82,-1.72,1.57,-0.31,-0.33,0.3,5.96,-0.8,1.32,-0.42
Cc1nn(C)c2cc(N(C)c3ccnc(Nc4cccc(S(N)(=O)=O)c4)n3)ccc12,10.3,3.95,5.39,1.61,2.71,0.9,0.72,2.37,2.59,1.72,2.93,0.54,3.06,0.25,5.8,-0.61,2.33,2.2,8.5,1.91
O=C1NC(=O)C(c2ccccc2Cl)=C1Nc1cccc(O)c1,6.91,1.56,1.53,1.05,-1.27,4.13,2.81,2.54,3.11,1.14,2.79,0.98,1.47,2.95,21,3.51,20.6,3.32,18.7,2.37
Nc1nc(-c2ccccn2)c(-c2ccc3ncccc3n2)s1,5.59,2.46,2.87,0.45,1.96,2.13,6.1,3.23,12.6,3.14,10.1,4,17.4,0.79,3.13,1.62,1.29,4.08,5.96,2.27
COc1ccc(-c2nn3ncccc3c2-c2ccnc(Nc3ccc(Cl)c(C(F)(F)F)c3)n2)cc1,2.16,2.65,4.89,2.27,5.15,-4.74,0.96,1.89,2.18,1.23,1.48,2.03,0.7,0.45,0.2,1.46,-2.2,1.44,1.76,1.87
